Potency and affinity values are given separately.
target: Protein S100-A4 (Homo sapiens) (UniProt P26447); assay: human S100A4 peptide interaction inhibition curves – biochemical, fluorescence polarization, cherry-picked hits, dose response (AID 687001); details: FP, S100A4/TAMRA-myosin IIA peptide binding; series mostly up to 11 µM; activity change, negative = inhibition: at the top concentration;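 further: 0% = DMSO neutral control wells and -100% = TFP positive control wells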
Sequence (P26447 whole entry, looked up): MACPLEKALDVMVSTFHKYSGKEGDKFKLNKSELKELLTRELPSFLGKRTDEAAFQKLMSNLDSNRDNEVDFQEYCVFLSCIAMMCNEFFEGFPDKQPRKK

Activity change, negative = inhibition, inactive:
CO[C@@H]1CC[C@H]2CCOc3c(C#N)cccc3C(=O)N(C)C[C@H](C)C(=O)N(C)C[C@H]1O2 -3.09%
COc1ccc(CNC(=O)CNC(=O)[C@@H]2Cc3ccccc3CN2)cc1 -1.67%
COc1cccc(NC(=O)CC2Oc3ccccc3NC2=O)c1 (stereo not drawn) -1.91%
O=C(C[C@@H]1C[C@H]2c3cc(NS(=O)(=O)c4ccccc4)ccc3O[C@H]2[C@@H](CO)O1)N1CCOCC1 2.46%
O=C(C[C@@H]1CC[C@H]2[C@@H](COC[C@@H](O)CN2CC2CCCCC2)O1)NCc1ccc(F)cc1 7.76%
CCn1nc(C(=O)Nc2cc(Cl)ccc2-n2cncn2)c2ccccc2c1=O 4.26%
N#C[C@@H]1[C@H](c2ccccc2C2=CCCCC2)[C@@H](CO)N1S(=O)(=O)c1cccc(F)c1 5.16%
O=C(C[C@@H]1CC[C@@H](NC(=O)CC2CC2)[C@H](CO)O1)NCc1ccc(Cl)cc1 3.57%
COC(=O)c1c(NC(=O)CN(C)CC(=O)Nc2ccc(C)cc2)sc2c1CCC(C)C2 (stereo not drawn) 2.13%
Cc1ccc(C2CC(=O)NC(SCCC(C)C)=C2C#N)cc1 (stereo not drawn) -5.51%
COc1ccc2c(CN3CCCC3)cc(=O)oc2c1 -1.04%
CC(C)C#Cc1ccc([C@H]2[C@@H](CO)N(C(=O)c3cccc(F)c3)[C@H]2C#N)cc1 1.73%
C[C@@H]1CCCCO[C@@H](CN(C)C(=O)C2CCCCC2)[C@@H](C)CN([C@H](C)CO)C(=O)c2cc(NC(=O)Nc3cccc4ccccc34)ccc2O1 8.36% [at 10 µM]
C[C@@H]1CCCCO[C@@H](CN(C)Cc2ccc(C(=O)O)cc2)[C@H](C)CN([C@H](C)CO)C(=O)c2cc(NC(=O)CCCN(C)C)ccc2O1 0.581%
COc1cc(S(=O)(=O)Nc2ccc(C)cc2)ccc1N=Cc1c(C)c(C#N)c(=O)n(C)c1O 28.3%
CCOC(=O)[C@]12CCC=C1N(Cc1cccc3ccccc13)C(=O)[C@H](CC(=O)N1CCOCC1)C2 -5.12%
CCCN1CCCCC(NC(=O)c2c(F)cccc2F)C1=O (stereo not drawn) 0.997%
O=C(Nc1ccc(Cl)cc1)N[C@H]1CC[C@H](CCNC(=O)c2ccccc2F)O[C@@H]1CO 8.02%
CN1c2ccc(C#Cc3cccnc3)cc2[C@@H]2[C@@H](CCN2S(=O)(=O)c2ccccc2F)[C@@H]1CO 62.9% [at 10 µM]
COc1ccc(NC(=O)c2ccccc2OCc2c(C)noc2C)cc1OC 2.52%
C[C@@H]1CCCCO[C@@H](CN(C)S(=O)(=O)c2ccccc2)[C@@H](C)CN([C@@H](C)CO)C(=O)c2cc(NC(=O)CCCN(C)C)ccc2O1 -9.67%
COCCN(C(=O)COC(=O)COc1ccc2ccccc2c1)c1c(N)n(Cc2ccccc2)c(=O)[nH]c1=O 3.97%
Cn1c(=O)[nH]c2c(nc(-c3ccc(Cl)cc3)n2C)c1=O -3.52%
CCOC(=O)N1CCN(Cc2nc3cc([N+](=O)[O-])ccc3n2C)CC1 -1.02%
Cc1cc(/C(N)=N/OC(=O)Nc2ccccc2)no1 0.941%
COCCCNC(=O)C[C@@H]1C[C@@]2(C(=O)OC)CCCCC=C2N(Cc2ccc3c(c2)OCO3)C1=O -2.69%
C[C@@H]1CN([C@@H](C)CO)C(=O)c2cc(NC(=O)CCCCCC(=O)Nc3ccccc3N)ccc2O[C@H]1CN(C)C(=O)Nc1ccc2c(c1)OCO2 4.37%
O=C(Nc1cccc(Cl)c1)N[C@H]1CC[C@H](CCNC(=O)C2CCCC2)O[C@H]1CO -0.796%
CCCCCC(=O)Nc1ncc2c(n1)CC(c1cccs1)CC2=O (stereo not drawn) -4.6%
Cc1cc2cc(CNC(=O)Nc3cccc(Cl)c3)ccc2n1C -16.4%
C[C@H]1CN([C@@H](C)CO)C(=O)c2cc(NC(=O)CCC(F)(F)F)ccc2O[C@@H]1CN(C)S(=O)(=O)c1cn(C)cn1 0.537% [at 10 µM]
COc1ccc2c3c(n(C)c2c1)[C@H](CO)N(C(=O)c1ccccc1)CC31CCN(C(=O)c2ccccc2)CC1 7.85%
Cc1ccc(NC(=O)CSc2ccc(-c3cccnc3)nn2)cc1 2.04%
CCCNC(=O)N1CC[C@@H]2[C@@H](CO)N(C)c3ccc(-c4ccc(F)cc4)cc3[C@@H]21 -1.37%
CCOC(=O)N1CCN(S(=O)(=O)c2ccc(C)c(C(=O)NC3CCCCC3)c2)CC1 -0.87%
C[C@@H]1CCCCO[C@@H](CN(C)C(=O)Cc2ccccc2)[C@H](C)CN([C@@H](C)CO)C(=O)c2cc(NC(=O)Cc3ccccc3)ccc2O1 -3.22%
COc1ccc(S(=O)(=O)Nc2ccc3c(c2)CC(=O)N([C@H](C)CO)C[C@H](C)[C@@H](CN(C)CC2CC2)O3)cc1 8.47%
COc1ccc2c(c1)C=CC1(O2)N(CCO)c2ccccc2C1(C)C (stereo not drawn) 112%

— PubChem BioAssay AID687001 (Broad Institute, 2013)
